From PubChem BioAssay come the findings set out here.

Unmarked numbers belong to inactive results. Active and inactive are the calls of the source. Rule as the data show it, unless noted: active = inhibition above about 30%; inactive = the rest.

Usually inhibition stands for the drop in the measured response relative to a control, in per cent.

Test [1] has as its target Nuclear receptor coactivator 3 (Homo sapiens) (UniProt Q9Y6Q9). Description: SRC3 coactivator transcriptional activity inhibitors, confirmation, cell-based, luminescence, quadruplicate (AID 588792;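 active = mean inhibition over 43.08%, the solvent-only control mean plus 3 SD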;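 also: 0% = DMSO treated cells and 100% = gossypol at 36 µM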). The settings on record: HEK293 GAL4-SRC3 luciferase reporter, at 3.6 µM, hits give high values. On the technique in general: In a reporter assay the amount or activity of a reporter protein is the signal.

In test [2] the test system is transactivating tegument protein VP16 (Human herpesvirus 1), Gal4-VP16 luciferase reporter. The experiment in a line: VP16 transactivation inhibitors, counter-screen for SRC3 inhibitor project, cell-based, luminescence, high throughput (AID 588794). The settings on record: mammalian cells, VP16-driven luciferase reporter luminescence; at 3.6 µM; hits give high values.
Test [3] deals with Nuclear receptor coactivator 1 (Homo sapiens) (UniProt Q15788). The experiment in a line: SRC1 coactivator transcriptional activity inhibitors, confirmation, cell-based, luminescence, quadruplicate (AID 588820;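 active = mean inhibition above 46.68%, the untreated control wells mean plus 3 SD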;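 also: 0% = DMSO wells and 100% = gossypol 36 µM treated wells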). The settings on record: HEK293 GAL4-SRC1 luciferase reporter, at 3.6 µM, hits give high values.
Test [4] can be described thus: VP16 transactivation inhibitors, counter-screen for SRC1 inhibitor project, cell-based, luminescence, high throughput (AID 588824; in the data active = inhibition above about 25%). Particulars: cell-based VP16 transactivation luciferase luminescence; at 3.6 µM; hits give high values. On the technique in general: Counterscreens check selectivity or assay interference.

Nuclear receptor coactivator 1 (Homo sapiens), sequence (Q15788 whole entry, looked up, the tested form may be a part): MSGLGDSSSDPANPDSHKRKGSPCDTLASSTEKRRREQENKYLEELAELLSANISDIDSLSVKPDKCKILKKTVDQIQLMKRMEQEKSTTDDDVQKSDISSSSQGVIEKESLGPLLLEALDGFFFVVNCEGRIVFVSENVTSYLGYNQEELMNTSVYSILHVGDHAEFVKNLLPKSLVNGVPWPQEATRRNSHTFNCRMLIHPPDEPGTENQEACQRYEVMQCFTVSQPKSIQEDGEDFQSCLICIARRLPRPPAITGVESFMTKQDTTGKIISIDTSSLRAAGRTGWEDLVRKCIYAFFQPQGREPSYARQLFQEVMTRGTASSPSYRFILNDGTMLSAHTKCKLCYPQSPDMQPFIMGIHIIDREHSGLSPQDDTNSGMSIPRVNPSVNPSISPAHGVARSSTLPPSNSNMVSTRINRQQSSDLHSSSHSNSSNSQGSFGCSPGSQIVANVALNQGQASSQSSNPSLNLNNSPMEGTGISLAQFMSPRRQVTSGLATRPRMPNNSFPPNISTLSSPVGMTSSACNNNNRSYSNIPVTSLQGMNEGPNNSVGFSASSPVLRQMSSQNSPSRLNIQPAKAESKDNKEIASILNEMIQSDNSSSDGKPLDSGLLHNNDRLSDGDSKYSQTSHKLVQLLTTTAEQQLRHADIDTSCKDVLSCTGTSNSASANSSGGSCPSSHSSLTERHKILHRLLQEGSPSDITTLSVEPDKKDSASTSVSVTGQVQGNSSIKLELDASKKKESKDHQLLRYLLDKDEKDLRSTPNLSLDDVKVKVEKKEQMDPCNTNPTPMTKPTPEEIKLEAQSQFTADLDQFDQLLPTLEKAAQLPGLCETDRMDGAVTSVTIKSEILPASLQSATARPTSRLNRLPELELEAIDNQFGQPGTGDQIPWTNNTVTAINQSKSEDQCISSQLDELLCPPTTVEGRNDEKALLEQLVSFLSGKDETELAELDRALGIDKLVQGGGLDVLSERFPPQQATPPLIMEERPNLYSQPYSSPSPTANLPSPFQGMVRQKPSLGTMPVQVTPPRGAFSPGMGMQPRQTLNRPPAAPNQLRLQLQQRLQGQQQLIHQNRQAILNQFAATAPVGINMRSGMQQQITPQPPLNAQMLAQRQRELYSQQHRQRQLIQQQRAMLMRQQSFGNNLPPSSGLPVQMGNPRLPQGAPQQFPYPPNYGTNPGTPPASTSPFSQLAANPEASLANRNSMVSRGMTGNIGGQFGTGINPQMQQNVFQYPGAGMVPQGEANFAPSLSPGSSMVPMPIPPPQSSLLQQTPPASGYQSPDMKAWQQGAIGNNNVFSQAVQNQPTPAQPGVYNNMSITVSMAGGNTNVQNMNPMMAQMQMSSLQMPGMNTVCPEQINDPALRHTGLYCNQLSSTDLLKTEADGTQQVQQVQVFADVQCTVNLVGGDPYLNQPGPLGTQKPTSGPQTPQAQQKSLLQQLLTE
Nuclear receptor coactivator 3 (Homo sapiens), sequence (Q9Y6Q9 whole entry, looked up, the tested form may be a part): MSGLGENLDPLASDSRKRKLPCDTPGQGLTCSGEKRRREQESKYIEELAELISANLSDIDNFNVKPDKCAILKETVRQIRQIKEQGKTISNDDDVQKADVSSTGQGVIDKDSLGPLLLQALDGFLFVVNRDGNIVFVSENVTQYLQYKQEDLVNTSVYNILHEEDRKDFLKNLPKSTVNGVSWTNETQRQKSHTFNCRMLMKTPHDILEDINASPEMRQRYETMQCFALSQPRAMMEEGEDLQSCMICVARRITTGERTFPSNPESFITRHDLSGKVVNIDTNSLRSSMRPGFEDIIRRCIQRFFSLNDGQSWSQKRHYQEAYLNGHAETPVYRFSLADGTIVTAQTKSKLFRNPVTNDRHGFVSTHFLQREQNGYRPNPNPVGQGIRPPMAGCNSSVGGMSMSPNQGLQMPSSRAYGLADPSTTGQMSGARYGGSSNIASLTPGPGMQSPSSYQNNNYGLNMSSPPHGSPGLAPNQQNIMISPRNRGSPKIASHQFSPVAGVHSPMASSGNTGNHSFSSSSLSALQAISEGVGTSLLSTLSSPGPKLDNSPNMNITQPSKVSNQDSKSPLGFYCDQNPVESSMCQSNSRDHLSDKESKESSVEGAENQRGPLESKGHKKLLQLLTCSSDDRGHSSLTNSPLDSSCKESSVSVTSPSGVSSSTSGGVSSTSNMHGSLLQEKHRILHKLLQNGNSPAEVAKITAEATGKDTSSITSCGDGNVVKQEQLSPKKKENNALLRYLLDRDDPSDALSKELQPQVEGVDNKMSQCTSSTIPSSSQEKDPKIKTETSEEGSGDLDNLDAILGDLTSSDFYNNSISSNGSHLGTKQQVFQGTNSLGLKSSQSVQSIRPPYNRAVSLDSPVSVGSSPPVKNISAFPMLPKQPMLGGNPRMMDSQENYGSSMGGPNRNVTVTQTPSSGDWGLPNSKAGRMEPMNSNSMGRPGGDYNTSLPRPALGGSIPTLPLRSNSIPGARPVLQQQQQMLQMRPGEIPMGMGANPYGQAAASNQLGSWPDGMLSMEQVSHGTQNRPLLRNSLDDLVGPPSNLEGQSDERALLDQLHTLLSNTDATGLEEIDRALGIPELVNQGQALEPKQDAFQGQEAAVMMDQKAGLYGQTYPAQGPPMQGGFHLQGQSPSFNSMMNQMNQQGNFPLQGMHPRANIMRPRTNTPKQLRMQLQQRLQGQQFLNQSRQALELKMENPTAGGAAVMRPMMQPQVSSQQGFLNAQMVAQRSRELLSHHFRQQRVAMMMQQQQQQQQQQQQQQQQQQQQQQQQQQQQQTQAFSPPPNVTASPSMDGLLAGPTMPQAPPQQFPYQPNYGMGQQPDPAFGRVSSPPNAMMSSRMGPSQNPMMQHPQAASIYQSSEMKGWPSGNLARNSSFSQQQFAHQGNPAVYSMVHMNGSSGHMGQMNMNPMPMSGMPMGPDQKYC

For the compound `COc1ccc(Nc2nc(N3CCCC3)nc3ccccc23)c(OC)c1`, the inhibition in test [1] was 16.8%; in test [2], 37.1% (active); in test [3], 5.96%; in test [4], 33.2% (active).
With `CCc1ccc2[nH]c3nc(N/N=C/c4cccc(O)c4)nnc3c2c1`, the inhibition was 37.2% in test [1], 64.4% (active) in test [2], 22.6% in test [3] and 59.5% (active) in test [4].
Consider `Oc1ccc(Nc2nc(N3CCCC3)c3ccccc3n2)cc1`, for which the inhibition in test [1] was 25.6%; in test [2], 42.7% (active); in test [3], 34%; in test [4] it was 40.2% (active).
The corresponding values for `c1ccc(-c2noc(-c3ccc4c(c3)OCO4)n2)nc1` are 17.6%, 7.86%, 8.09% and 33.7% (active).
In the case of `O=C(CNS(=O)(=O)Cc1ccccc1)NNc1ccccc1`, the inhibition was 3.12% in test [1], 12.1% in test [2], 12.8% in test [3] and 16.3% in test [4].
Regarding `COC(CN(C(=O)CCl)C(C(=O)NC1CCCCC1)c1ccccc1C)OC` (stereo not drawn), the inhibition was 53.3% (active) in test [1], 24.2% in test [2], 26.2% in test [3] and 25.1% in test [4].
Regarding `COc1ccc(CNc2nn3c(-c4cccc(C(=O)N(C)C)c4)cnc3s2)cc1`, the inhibition is 50.3% (active) in test [1], 30.7% (active) in test [2], 51.7% (active) in test [3] and 33.5% (active) in test [4].
Take `O=S(=O)(/C(=C\c1ccc(C(F)(F)F)cc1)c1nc2ccccc2[nH]1)c1ccccc1`: the inhibition in test [1] is 69.8% (active); in test [2], 25.6%; in test [3], -29.1%; in test [4], 42.4% (active).
The corresponding values for `Cc1cc(C)c2c(N)c3ccccc3nc2n1` are 15.2%, 54.6% (active), 3.44% and 53.4% (active).
Turning to `COc1cc(-c2cc3nc4ccccc4n3c(N)c2C#N)cc(OC)c1OC`, the inhibition is 14.5% in test [1], -16.8% in test [2], -42.6% in test [3] and -12.8% in test [4].
Consider `Clc1ccc(-c2csc3ncnc(NCCN4CCOCC4)c23)cc1`, for which the inhibition was 32.2% in test [1], 25.3% in test [2], 46.6% in test [3] and 31.8% (active) in test [4].
`Cc1cc2[nH]c3ccccc3c2c(C)n1`: the inhibition in test [1] is -0.94%; in test [2], 18.7%; in test [3] it was -3.38%; in test [4], 9.89%.
The corresponding values for `Nc1ncnc(NCc2ccccc2)c1[N+](=O)[O-]` are 38.8%, 26.7%, 38.1% and 42.4% (active).
On to `CN([C@@H](Cc1ccc(OS(=O)(=O)c2cccc3cnccc23)cc1)C(=O)N1CCN(c2ccccc2)CC1)S(=O)(=O)c1cccc2cnccc12`, for which the inhibition in test [1] is -2.66%; in test [2], 30.3% (active); in test [3], -4.42%; in test [4], 31.2% (active).
In the case of `Cn1c(CC(=O)Nc2ccc(Cl)c(Cl)c2)nnc1SCC(=O)N1CCN(c2ccccc2)CC1`, the inhibition is 14.9% in test [1], 12.5% in test [2], 9.04% in test [3] and 9.79% in test [4].
For `CC(=O)NC(c1cc(Cl)c2cccnc2c1O)C(C)C` (stereo not drawn), in that order: 31.1%, 23.5%, 38.5% and 20%.
Turning to `O=C(Nc1nc(-c2ccccc2)cs1)C1CCCN(S(=O)(=O)c2ccccc2)C1` (stereo not drawn), the inhibition was -1.67% in test [1], 16.4% in test [2], -23.1% in test [3] and 22.9% in test [4].
On to `NNC(=O)c1cnn(Cc2ccccc2)c1N`, for which the inhibition was -5.29% in test [1], 2.66% in test [2], -14.9% in test [3] and -5.69% in test [4].
In the case of `Cc1ccc(C(=O)O/N=C(\N)c2ccccc2)c(Cl)c1`, the inhibition in test [1] was -11.9%; in test [2], -35.4%; in test [3], -120%; in test [4], -64.6%.
On to `COc1ccc(N/N=C(\C#N)C(=N)SCc2ccccc2)cc1`, for which the inhibition in test [1] is 25.9%; in test [2], 34.2% (active); in test [3], 35.7%; in test [4], 29.5% (active).
With `O=c1cccc2c1c1cc[nH]c3ccc(=O)n2c31`, the inhibition in test [1] was 43%; in test [2], 32.9% (active); in test [3], 54.3% (active); in test [4] it was 40% (active).
For `COC(=O)c1ccc2nc(NC(=O)C(C)(C)C)sc2c1`, in that order: -14.6%, -16.8%, -142% and -60.1%.
In the case of `CCCCOC(=O)c1[nH]c2c(c1C)C(=O)CC(c1cc(OC)c(OC)c(OC)c1)C2` (stereo not drawn), the inhibition in test [1] was 8.2%; in test [2], 28%; in test [3], -1.5%; in test [4] it was 32.1% (active).
As to `Cc1ccc2nc(NNC(=O)c3ccc(S(=O)(=O)N4CCc5ccccc5C4)cc3)sc2c1`, the inhibition in test [1] was 41.8%; in test [2], 46.4% (active); in test [3] it was 45%; in test [4], 50% (active).
On to `COc1cccc(-c2ccc3ncnc(NCc4cccnc4)c3c2)c1`, for which the inhibition in test [1] was 45.5% (active); in test [2] it was 31.6% (active); in test [3], 24.8%; in test [4], 36.2% (active).
Turning to `Cc1cc(CNC(=O)c2cccc([N+](=O)[O-])c2C)c2ccccc2n1`, the inhibition is 13.9% in test [1], 41.2% (active) in test [2], 16% in test [3] and 35.8% (active) in test [4].
Turning to `CC(=O)N1CCN(c2ccc(Oc3ncnc4sccc34)cc2)CC1`, the inhibition was 25.7% in test [1], 16.9% in test [2], 27.3% in test [3] and 16.9% in test [4].
In the case of `Nc1ncnc(NCc2ccc(F)cc2)c1[N+](=O)[O-]`, the inhibition is 62.7% (active) in test [1], 29.8% (active) in test [2], 52.7% (active) in test [3] and 29.9% (active) in test [4].
Consider `CC(=O)NC(c1ccc(C)cc1)c1cc(Cl)c2cccnc2c1O` (stereo not drawn), for which the inhibition in test [1] was 26.4%; in test [2], 22.3%; in test [3], 36.4%; in test [4], 29.6% (active).
In the case of `O=c1[nH]c(=O)n(C2C[C@H](O)[C@@H](CO)O2)cc1C(F)(F)F` (stereo partly drawn), the inhibition in test [1] was 45.7% (active); in test [2], 40% (active); in test [3], 54.4% (active); in test [4] it was 44.3% (active).
For `Nc1ccc(-c2cnc(N)c(C(=O)c3cccnc3)n2)cn1`, in that order: 85.8% (active), 55.7% (active), 74.3% (active) and 56% (active).
For `COC(=O)c1cc2c(n1S(=O)(=O)c1ccc(C)cc1)C(=O)C(=O)c1[nH]cc(C(=O)OCc3ccccc3)c1-2`, in that order: 96.9% (active), 93.6% (active), 81.9% (active) and 93.2% (active).
Turning to `O=C(/C(=C/c1ccc(Cl)cc1)c1nc2ccccc2[nH]1)c1cccs1`, the inhibition in test [1] is 79.1% (active); in test [2], 61.9% (active); in test [3], 22.4%; in test [4], 49.5% (active).
Consider `c1ccc2c(-c3cncc4ccccc34)cncc2c1`, for which the inhibition in test [1] was 31.4%; in test [2], 32.7% (active); in test [3] it was 36.4%; in test [4], 28% (active).
For the compound `COc1ccc(-c2coc3c(C(=O)Nc4cc(OC)c(OC)c(OC)c4)cccc23)c(C)c1`, the inhibition was 19.8% in test [1], 29.8% (active) in test [2], 0.16% in test [3] and 31.8% (active) in test [4].
Consider `COc1ccc(/C=C2\N=C(C(C)(C)C)OC2=O)c(OC)c1`, for which the inhibition was 9.73% in test [1], 19.2% in test [2], 10% in test [3] and 3.16% in test [4].
Turning to `Cc1cc(=O)[nH]c(N/N=C/c2cc(C)n(CC(F)(F)F)c2C)n1`, the inhibition is 22% in test [1], 60.4% (active) in test [2], 43.5% in test [3] and 60.3% (active) in test [4].
With `O=c1[nH]c(=S)ccn1C1OC(CO)C(O)C1O` (stereo not drawn), the inhibition was 3.59% in test [1], -0.78% in test [2], -11.9% in test [3] and -8.74% in test [4].
Consider `O=C(Nc1c(-c2ccccc2)[nH][nH]c1=O)c1cccc(C(F)(F)F)c1`, for which the inhibition is 15.3% in test [1], 6.35% in test [2], 22% in test [3] and 0.94% in test [4].
In the case of `O=C(Nc1ccc(N2CCN(C(=O)c3ccc(Cl)cc3)CC2)cc1)c1ccc2c(c1)OCCO2`, the inhibition in test [1] is 14.2%; in test [2], 42% (active); in test [3], 1.25%; in test [4] it was 42.5% (active).
For `CCN1/C(=C/c2ccc3cc(C)cc(C)c3[n+]2CC)Sc2cc(C)ccc21`, the inhibition in test [1] was 39.4%; in test [2], 66.3% (active); in test [3], 0.74%; in test [4], 59.3% (active).
With `CC(C)Cn1c(N)c(C(=O)CSc2ccc3c(c2)OCCO3)c(=O)n(C)c1=O`, the inhibition was 35.5% in test [1], 56.9% (active) in test [2], 46% in test [3] and 51.9% (active) in test [4].
`Cc1nc2c(-c3ccc(Cl)cc3)c(C)[nH]n2c(=O)c1Cc1ccccc1`: the inhibition is 24.1% in test [1], 29.3% in test [2], 24.5% in test [3] and 22.1% in test [4].
Consider `CC(C)(C)OC(=O)NCCCC[C@H](NC(=O)c1nc[nH]c1C(=O)N[C@@H](CCCCNC(=O)OC(C)(C)C)C(=O)OC(C)(C)C)C(=O)OC(C)(C)C`, for which the inhibition was -4.98% in test [1], -9.56% in test [2], -34.5% in test [3] and -3.49% in test [4].
For the compound `COc1cc2cncc(Cc3ccc(Cl)cc3)c2cc1OC`, the inhibition in test [1] was 42.2%; in test [2], 40.7% (active); in test [3] it was 56.2% (active); in test [4] it was 39.4% (active).
Consider `CCOc1ccc(-n2c(C)c(C(C)=O)c3cc(O)ccc32)cc1`, for which the inhibition in test [1] was 59.7% (active); in test [2] it was 51.2% (active); in test [3], 60.8% (active); in test [4], 48.2% (active).
With `O=C(NC1CCCN(Cc2ccccc2F)C1)c1cccc(N2CCCC2=O)c1` (stereo not drawn), the inhibition in test [1] is 3.31%; in test [2], -7.69%; in test [3], -4.75%; in test [4] it was -1.08%.
Regarding `COC(=O)c1cc(N/C(N)=N/c2nc(C)cc(C)n2)cc(C(=O)OC)c1`, the inhibition in test [1] was 27.3%; in test [2] it was 55.4% (active); in test [3], 48.2% (active); in test [4] it was 52% (active).
For `C#CCN(C[C@@H]1[C@@H](OC(=O)NCCCCCC)[C@@H](OC(=O)NCCCCCC)Cn2c(=O)ccc(=O)n21)S(=O)(=O)c1ccc(C)cc1`, in that order: 23.3%, 31.7% (active), 23.8% and 33.4% (active).
In the case of `CCSCCc1nnc(NC(=O)Nc2cccc(C(F)(F)F)c2)s1`, the inhibition in test [1] is 47.7% (active); in test [2], 43.8% (active); in test [3], 45.9%; in test [4] it was 28.4% (active).
The corresponding values for `COc1ccc(-c2cnc(N)nc2-c2ccc(OC)cc2O)cc1` are 22.5%, 13.7%, 29.7% and 18.4%.
Take `O=C(Nc1nc(-c2ccccc2)cs1)c1ccc2c(=O)n3c(nc2c1)CCCCC3`: the inhibition is 9.45% in test [1], 31.6% (active) in test [2], -12% in test [3] and 30.9% (active) in test [4].
